This note sets out measurements from publication PMC7862700, “An all-to-all approach to the identification of sequence-specific readers for epigenetic DNA modifications on cytosine”.

Holding throughout (assay): DAPPL (digital affinity profiling via proximity ligation, sequencing); 10 mM Tris-HCl pH 7.5, 50 mM NaCl, 1 mM DTT, 4% glycerol, room temperature, 30 min; GST-TFs on glutathione beads, 16-mer random dsDNA library, 0.1% formaldehyde crosslink after washing; high values mean tight binding
Holding throughout (conditions): protein: recombinant; tags: N-terminal GST; dsDNA, one strand shown

One assay has as its target T1, ELK1 (Homo sapiens, UniProt P19419 1-428).
T1 sequence: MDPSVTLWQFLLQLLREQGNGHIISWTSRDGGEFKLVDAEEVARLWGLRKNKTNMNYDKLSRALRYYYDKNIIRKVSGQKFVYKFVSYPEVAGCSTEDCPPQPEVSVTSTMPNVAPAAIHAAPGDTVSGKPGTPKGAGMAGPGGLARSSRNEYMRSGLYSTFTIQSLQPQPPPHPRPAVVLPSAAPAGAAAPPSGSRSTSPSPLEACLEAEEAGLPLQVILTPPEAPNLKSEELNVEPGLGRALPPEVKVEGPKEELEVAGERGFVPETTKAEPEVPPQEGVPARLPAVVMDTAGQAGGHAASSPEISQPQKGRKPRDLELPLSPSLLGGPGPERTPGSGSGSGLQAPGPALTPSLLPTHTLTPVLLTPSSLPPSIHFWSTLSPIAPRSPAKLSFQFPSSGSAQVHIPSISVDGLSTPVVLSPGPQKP
The method in brief:
(§1)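 GST fusions of human transcription factors were expressed in yeast and captured with glutathione beads. Once given DNA barcodes and pooled alongside a tag-only sample, they were incubated for 30 min at room temperature with 200 nmole of a random double-stranded 16-mer DNA library in Tris/NaCl/DTT/glycerol buffer, then washed, crosslinked (0.1% formaldehyde), proximity-ligated, PCR-amplified and sequenced on an Illumina NextSeq500. The binding signal of each hexamer is its read frequency for a factor divided by its frequency for the tag-only sample.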

The next assay concerns the target T2, ERG (Homo sapiens, UniProt P11308 1-479).
T2 sequence: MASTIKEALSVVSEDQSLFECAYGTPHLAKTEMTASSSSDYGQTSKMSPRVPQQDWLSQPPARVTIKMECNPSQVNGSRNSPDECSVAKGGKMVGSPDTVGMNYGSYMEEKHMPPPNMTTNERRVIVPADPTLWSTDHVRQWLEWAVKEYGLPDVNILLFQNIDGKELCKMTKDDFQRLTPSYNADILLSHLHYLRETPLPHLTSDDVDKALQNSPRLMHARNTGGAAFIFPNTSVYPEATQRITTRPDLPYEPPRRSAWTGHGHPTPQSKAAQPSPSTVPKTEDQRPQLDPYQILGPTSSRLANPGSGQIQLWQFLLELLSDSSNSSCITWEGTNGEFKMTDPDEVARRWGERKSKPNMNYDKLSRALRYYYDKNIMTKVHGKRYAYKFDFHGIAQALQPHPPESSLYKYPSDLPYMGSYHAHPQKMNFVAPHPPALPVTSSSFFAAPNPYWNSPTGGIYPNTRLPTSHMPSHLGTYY
The method in brief: as §1

The next assay has as its target ELF1 (Homo sapiens, UniProt P32519 1-619). The procedure, abridged:
as §1

The target of the next assay is T3, EHF (Homo sapiens, UniProt Q9NZC4 1-300).
T3 sequence: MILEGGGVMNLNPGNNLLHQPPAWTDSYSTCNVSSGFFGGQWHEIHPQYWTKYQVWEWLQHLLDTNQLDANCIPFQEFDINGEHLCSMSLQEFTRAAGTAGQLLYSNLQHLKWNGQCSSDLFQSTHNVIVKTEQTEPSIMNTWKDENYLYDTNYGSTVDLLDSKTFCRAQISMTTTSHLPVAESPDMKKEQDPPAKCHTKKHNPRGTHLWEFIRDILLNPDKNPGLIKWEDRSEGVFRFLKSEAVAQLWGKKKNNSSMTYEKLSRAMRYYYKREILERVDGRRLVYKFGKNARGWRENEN
The procedure, abridged: as §1

The target in a further assay is SPIB (Homo sapiens, UniProt Q01892 1-262). The method in brief:
as §1

The next assay has as its target T4, FEV (Homo sapiens, UniProt Q99581 1-238).
T4 sequence: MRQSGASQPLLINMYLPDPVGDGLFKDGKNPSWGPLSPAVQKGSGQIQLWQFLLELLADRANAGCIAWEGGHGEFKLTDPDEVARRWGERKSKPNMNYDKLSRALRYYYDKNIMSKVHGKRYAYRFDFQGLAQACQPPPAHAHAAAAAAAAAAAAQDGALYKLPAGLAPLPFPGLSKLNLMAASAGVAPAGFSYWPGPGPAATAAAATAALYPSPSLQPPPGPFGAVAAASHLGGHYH
The method in brief: as §1

A further assay addresses ETV5 (Homo sapiens, UniProt P41161 1-510). The method in brief:
as §1

A further assay addresses ELF4 (Homo sapiens, UniProt Q99607 1-663). The method in brief:
as §1

A further assay deals with T5, ELK4 (Homo sapiens, UniProt P28324-2 1-405).
T5 sequence: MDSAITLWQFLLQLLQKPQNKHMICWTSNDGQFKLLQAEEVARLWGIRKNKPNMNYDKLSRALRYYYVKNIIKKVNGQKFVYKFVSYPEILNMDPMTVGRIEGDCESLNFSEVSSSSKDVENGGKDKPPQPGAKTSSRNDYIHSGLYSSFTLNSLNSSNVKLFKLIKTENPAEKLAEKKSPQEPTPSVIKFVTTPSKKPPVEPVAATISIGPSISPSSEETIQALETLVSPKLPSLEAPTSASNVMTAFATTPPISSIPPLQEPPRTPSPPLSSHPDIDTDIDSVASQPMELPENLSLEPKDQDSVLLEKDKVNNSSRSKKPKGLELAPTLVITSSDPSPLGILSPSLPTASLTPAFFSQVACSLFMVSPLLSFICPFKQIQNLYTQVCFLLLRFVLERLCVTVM
The method in brief: as §1

A further assay concerns the target ETV1 (Homo sapiens, UniProt P50549 1-477). The method in brief:
as §1

Another assay concerns the target T6, ERF (Homo sapiens, UniProt P50548 1-548).
T6 sequence: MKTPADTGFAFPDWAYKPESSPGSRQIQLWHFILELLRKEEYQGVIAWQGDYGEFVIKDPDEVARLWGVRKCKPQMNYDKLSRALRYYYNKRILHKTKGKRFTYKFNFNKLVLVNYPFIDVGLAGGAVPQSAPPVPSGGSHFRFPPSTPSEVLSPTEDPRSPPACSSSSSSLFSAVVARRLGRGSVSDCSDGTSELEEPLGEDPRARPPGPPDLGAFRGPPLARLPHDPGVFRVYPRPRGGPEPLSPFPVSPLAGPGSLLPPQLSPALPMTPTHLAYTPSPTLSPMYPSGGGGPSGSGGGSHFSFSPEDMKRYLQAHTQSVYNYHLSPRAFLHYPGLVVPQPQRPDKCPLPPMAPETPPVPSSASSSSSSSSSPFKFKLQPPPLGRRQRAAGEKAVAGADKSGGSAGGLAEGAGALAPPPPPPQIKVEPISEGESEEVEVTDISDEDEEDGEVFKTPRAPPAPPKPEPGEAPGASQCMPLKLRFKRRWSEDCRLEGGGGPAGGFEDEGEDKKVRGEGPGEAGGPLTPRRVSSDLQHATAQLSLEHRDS
The procedure, abridged:
as §1

For another assay, the target named is T7, ETV3L (Homo sapiens, UniProt Q6ZN32 1-361).
T7 sequence: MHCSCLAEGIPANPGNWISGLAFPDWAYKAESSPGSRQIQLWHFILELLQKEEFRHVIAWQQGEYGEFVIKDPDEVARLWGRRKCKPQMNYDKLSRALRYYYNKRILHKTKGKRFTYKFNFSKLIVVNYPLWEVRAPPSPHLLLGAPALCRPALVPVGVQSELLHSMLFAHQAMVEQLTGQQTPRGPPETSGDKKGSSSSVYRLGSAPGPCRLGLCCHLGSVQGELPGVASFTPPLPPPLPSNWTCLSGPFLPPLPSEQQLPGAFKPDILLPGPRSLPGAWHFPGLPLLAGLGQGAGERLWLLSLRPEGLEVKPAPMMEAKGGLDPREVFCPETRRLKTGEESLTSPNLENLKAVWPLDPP
The procedure, abridged:
as §1

For a further assay, the target named is T8, ETS2 (Homo sapiens, UniProt P15036 1-469).
T8 sequence: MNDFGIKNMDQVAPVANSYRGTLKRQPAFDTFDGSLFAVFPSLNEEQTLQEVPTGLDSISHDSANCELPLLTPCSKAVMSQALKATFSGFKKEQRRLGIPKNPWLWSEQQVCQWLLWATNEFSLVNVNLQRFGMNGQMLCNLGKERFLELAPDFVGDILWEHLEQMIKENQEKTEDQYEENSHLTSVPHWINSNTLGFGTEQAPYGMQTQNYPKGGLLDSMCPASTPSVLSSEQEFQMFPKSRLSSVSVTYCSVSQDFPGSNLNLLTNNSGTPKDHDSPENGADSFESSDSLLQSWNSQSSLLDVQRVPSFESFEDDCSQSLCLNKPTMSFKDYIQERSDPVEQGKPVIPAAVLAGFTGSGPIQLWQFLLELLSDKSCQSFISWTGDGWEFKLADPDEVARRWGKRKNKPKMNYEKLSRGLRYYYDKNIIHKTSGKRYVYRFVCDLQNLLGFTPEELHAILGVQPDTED
The method in brief: as §1

Another assay concerns the target T9, SPDEF (Homo sapiens, UniProt O95238 1-335).
T9 sequence: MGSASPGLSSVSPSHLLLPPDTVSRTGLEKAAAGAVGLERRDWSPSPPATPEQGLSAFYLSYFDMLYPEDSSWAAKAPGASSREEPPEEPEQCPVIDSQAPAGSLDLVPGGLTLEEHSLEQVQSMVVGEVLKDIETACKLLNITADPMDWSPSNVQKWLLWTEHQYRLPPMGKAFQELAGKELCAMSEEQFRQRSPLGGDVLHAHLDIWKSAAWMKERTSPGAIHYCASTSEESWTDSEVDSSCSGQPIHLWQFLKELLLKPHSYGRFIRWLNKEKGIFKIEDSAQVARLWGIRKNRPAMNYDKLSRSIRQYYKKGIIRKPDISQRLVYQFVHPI
The method in brief:
as §1

The target of a further assay is T10, ETV7 (Homo sapiens, UniProt Q9Y603 1-341).
T10 sequence: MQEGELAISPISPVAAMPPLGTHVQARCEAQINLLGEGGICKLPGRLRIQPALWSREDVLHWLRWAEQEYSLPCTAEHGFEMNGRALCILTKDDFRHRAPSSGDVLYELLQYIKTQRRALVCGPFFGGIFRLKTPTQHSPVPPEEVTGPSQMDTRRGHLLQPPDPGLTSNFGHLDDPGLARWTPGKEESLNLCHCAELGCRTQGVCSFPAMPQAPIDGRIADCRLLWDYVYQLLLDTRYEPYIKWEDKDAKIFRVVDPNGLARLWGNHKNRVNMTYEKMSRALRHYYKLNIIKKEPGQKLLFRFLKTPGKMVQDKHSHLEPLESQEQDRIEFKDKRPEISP
The method in brief:
as §1

The next assay has as its target T11, ETV3 (Homo sapiens, UniProt P41162-2 1-143).
T11 sequence: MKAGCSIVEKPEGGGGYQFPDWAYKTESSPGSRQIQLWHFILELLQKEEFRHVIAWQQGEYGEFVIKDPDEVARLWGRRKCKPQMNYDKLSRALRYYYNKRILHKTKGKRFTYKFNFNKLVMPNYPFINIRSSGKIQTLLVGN
The procedure, abridged:
as §1

The next assay deals with ETV6 (Homo sapiens, UniProt P41212 1-452). The method in brief:
as §1

Sequence of SPIB (Q01892 whole entry): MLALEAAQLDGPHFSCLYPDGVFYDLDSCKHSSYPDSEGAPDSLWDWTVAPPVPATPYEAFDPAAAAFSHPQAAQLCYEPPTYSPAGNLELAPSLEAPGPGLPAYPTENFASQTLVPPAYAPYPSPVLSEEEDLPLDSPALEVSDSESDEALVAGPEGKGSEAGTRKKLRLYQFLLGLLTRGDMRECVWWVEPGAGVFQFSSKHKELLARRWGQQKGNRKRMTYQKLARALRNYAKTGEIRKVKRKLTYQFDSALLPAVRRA
Sequence of ETV6 (P41212 whole entry): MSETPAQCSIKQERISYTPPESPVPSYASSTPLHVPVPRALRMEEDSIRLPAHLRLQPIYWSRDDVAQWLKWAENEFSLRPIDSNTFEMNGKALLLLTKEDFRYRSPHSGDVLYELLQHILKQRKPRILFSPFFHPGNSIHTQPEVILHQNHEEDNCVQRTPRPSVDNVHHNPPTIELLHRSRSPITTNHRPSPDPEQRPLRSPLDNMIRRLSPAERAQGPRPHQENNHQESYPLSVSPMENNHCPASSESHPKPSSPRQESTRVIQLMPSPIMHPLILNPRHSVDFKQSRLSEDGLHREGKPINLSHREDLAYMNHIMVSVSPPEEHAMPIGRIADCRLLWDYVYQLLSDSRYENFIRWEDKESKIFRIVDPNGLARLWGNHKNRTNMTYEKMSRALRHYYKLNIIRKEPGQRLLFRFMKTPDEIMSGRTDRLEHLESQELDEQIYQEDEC
Sequence of ETV5 (P41161 whole entry): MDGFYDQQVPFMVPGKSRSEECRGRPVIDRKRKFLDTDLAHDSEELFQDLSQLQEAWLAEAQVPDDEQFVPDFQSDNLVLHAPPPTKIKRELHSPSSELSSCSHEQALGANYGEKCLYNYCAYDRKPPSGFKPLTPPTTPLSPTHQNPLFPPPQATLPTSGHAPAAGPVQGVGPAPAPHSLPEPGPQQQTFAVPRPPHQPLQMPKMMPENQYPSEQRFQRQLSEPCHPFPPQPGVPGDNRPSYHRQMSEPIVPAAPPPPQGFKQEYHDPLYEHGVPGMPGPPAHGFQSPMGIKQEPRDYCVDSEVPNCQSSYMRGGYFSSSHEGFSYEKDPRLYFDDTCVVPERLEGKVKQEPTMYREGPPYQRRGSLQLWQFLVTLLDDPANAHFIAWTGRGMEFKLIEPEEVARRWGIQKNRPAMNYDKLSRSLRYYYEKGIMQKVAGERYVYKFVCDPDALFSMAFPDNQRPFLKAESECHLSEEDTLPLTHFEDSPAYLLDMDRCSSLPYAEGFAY
Sequence of ELF1 (P32519 whole entry): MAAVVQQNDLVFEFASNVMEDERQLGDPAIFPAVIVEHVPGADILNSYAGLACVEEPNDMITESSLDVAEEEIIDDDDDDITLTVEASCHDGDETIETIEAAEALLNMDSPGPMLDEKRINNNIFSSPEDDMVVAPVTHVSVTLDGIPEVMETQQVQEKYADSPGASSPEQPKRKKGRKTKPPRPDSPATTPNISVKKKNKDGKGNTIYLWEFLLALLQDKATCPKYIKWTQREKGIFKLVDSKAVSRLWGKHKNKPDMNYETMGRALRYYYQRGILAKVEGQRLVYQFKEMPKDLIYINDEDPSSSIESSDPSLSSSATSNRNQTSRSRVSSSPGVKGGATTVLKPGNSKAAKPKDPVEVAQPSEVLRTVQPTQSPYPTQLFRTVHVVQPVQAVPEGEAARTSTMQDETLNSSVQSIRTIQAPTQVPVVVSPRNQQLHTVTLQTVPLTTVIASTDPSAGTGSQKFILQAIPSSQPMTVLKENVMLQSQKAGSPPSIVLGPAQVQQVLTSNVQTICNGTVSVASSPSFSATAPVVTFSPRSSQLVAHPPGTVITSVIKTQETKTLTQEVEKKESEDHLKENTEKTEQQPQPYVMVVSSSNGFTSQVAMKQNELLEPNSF
Sequence of ELF4 (Q99607 whole entry): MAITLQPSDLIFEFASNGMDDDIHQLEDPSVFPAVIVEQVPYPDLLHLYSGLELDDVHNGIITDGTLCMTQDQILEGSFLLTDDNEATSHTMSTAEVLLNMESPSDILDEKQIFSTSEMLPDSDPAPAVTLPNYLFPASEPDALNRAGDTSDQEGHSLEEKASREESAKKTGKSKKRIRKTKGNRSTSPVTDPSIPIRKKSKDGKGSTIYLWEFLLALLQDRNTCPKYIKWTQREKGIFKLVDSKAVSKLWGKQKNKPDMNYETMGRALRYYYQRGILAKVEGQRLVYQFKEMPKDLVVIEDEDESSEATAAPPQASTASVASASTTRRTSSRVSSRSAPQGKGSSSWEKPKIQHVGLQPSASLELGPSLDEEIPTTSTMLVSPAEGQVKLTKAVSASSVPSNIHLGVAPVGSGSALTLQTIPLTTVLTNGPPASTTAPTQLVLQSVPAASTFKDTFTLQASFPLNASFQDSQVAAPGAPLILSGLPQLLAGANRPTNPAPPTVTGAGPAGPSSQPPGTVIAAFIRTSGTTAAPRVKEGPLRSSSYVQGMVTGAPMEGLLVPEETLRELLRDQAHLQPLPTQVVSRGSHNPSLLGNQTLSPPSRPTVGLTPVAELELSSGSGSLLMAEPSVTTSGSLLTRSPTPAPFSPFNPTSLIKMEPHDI
Sequence of ETV1 (P50549 whole entry): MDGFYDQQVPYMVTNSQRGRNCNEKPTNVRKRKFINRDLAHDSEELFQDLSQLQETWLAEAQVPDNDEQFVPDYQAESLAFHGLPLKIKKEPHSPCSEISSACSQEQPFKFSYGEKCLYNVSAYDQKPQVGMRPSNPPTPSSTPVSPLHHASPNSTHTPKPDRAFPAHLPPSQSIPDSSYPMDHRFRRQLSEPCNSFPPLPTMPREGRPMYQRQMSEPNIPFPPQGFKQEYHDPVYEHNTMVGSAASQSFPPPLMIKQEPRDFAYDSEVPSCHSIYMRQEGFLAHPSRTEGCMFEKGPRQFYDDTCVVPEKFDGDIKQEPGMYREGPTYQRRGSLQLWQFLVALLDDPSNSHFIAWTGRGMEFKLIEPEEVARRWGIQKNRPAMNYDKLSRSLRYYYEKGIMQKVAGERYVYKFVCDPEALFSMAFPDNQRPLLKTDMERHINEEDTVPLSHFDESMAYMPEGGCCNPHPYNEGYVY

GGTACA: the binding signal with ELK1 was 1.08 fold enrichment (6-mer frequency, TF over GST control); with ERG, 1.09 fold enrichment (6-mer frequency, TF over GST control); in the assay with ELF1, 1.03 fold enrichment (6-mer frequency, TF over GST control); in the assay with EHF it was 1.05 fold enrichment (6-mer frequency, TF over GST control); with SPIB, 1.11 fold enrichment (6-mer frequency, TF over GST control); with FEV it was 1.03 fold enrichment (6-mer frequency, TF over GST control). Also, the binding signal was 1.05 fold enrichment (6-mer frequency, TF over GST control) with ETV5; 1 fold enrichment (6-mer frequency, TF over GST control) with ELF4; 1.11 fold enrichment (6-mer frequency, TF over GST control) with ELK4; 1.07 fold enrichment (6-mer frequency, TF over GST control) in the assay with ETV1; 1.09 fold enrichment (6-mer frequency, TF over GST control) in the assay with ERF; 1.04 fold enrichment (6-mer frequency, TF over GST control) with ETV3L. For the same sequence, the binding signal is 1.03 fold enrichment (6-mer frequency, TF over GST control) in the assay with ETS2; 1.11 fold enrichment (6-mer frequency, TF over GST control) in the assay with SPDEF; 1.11 fold enrichment (6-mer frequency, TF over GST control) with ETV7; 1.09 fold enrichment (6-mer frequency, TF over GST control) with ETV3; 1.11 fold enrichment (6-mer frequency, TF over GST control) in the assay with ETV6.
